Data published in PubChem BioAssay (Tox21).
Values joined by “and” are separate entries in the source; they are usually repeats but may differ in a detail not shown here. Identical values can stand only once. Records with an inconclusive call do not appear. Where a structure was tested more than once in an assay, its records may differ in their call. Active and inactive are the calls of the source. Calls come from the whole dose curve; as a rule, active = well fitted activation curve with a large enough effect in the repeat runs; inconclusive = weak or mixed curves; inactive = flat fitted curve, though single readings scatter. Starred links: 1 amine or outer side, 2 acyl side, 3 side chain; linkers in the order of their positions; H or OH if unused. Positions of bridges follow the written chain, without caps; N, C: chain ends. Non-standard residues stand in square brackets, D forms with d. Residues, ends and D or L forms follow the SMILES beside them. Chains are numbered I, II in the order given. Actinocin(9to1) = Cc1c2oc3c(C)ccc(C(=O)[*:1])c3nc-2c(C(=O)[*:2])c(N)c1=O; NMeV = CN[C@H](C(=O)O)C(C)C; Sar = CNCC(=O)O

assay: A CellTox Green Cytotoxicity Assay to monitor cytotoxicity in HEK293 cells - 32 hour (AID 1224881); settings: CellTox Green fluorescence; series mostly up to 76.8 µM; cytotoxicity increase: at the top concentration; note: nearly all actives have a fitted effect of over 40% in size
Text: National Center for Advancing Translational Sciences [NCATS]
NIH Chemical Genomics Center [NCGC]
U.S. Environmental Protection Agency [EPA]
National Institutes of Environmental Health Sciences [NIEHS]
National Toxicology Program [NTP]
Cell-based models are critical for drug discovery. Determining the natural cytotoxic effects resulting from test compounds is an essential research activity. A CellTox Green Cytotoxicity Assay to monitor cytotoxicity in real time of continues cell culture during 40 hours of the compound treatment was used to screen Tox21 10K library compounds in Hek293 cells. CellTox Green Cytotoxicity Assay is a nonlytic, homogeneous, biofluorescent method to measure cytotoxicity in cell culture after experimental manipulation. The assay system uses a proprietary asymmetric cyanine dye that is excluded from viable cells but preferentially stains the dead cell's DNA. […] Viable cells produce no appreciable increases in fluorescence. Therefore, the fluorescence signal produced by the binding interaction with dead cell DNA is proportional to cytotoxicity.
The mixture of Hek293 cell suspension and reagents were dispensed at 600cells/6 ul/well in 1536-well tissue culture treated black solid bottom plates using a Multidrop dispenser. After the assay plates were incubated at a 37 C/5% CO2 incubator for 5 hours, 23 nL of compounds dissolved in DMSO, positive and negative controls was transferred to the assay plate by a pintool work station. The plates were incubated at 37 C for 40 hours. The fluorescence intensity were measured at 0h, 8h, 16h, 24h, 32h and 40h time points using ViewLux plate reader during compound treatment.
% is set by controls: 0 for no effect and ±100 for the full control effect; potency is the fitted concentration of half-maximal effect.

| Structure (SMILES) | Potency | cytotoxicity increase |
| --- | --- | --- |
| O=C1CC2(CCCC2)CC(=O)N1CCCCN1CCN(c2ncccn2)CC1 | inactive | – |
| CCC(C)(Oc1ccc(C2(c3ccc(OC(C)(CC)C(=O)O)cc3)CCCCC2)cc1)C(=O)O (stereo not given) | – | -5.02% [at 35.3 µM] (inactive) |
| CCN(CC)c1ccc2c(C)cc(=O)oc2c1 | inactive | – |
| CC(COc1ccccc1)N(CCCl)Cc1ccccc1 (stereo not given) | 55.5 µM (active) and 21.3 µM (active) | – |
| CCCCCCC(O)CCCCCCCCCCC(=O)O (stereo not given) | inactive | – |
| c1ccc2c(c1)CCCC2C1=NCCN1 (stereo not given) | – | -3.11% [at 35.3 µM] (inactive) |
| CCN(CC)C(=O)Nc1ccc(OCC(O)CNC(C)(C)C)c(C(C)=O)c1 (stereo not given) | – | -17.2% [at 35.3 µM] (inactive) |
| COc1ccc(CCN2CCC(Nc3nc4ccccc4n3Cc3ccc(F)cc3)CC2)cc1 | 14.1 µM (active) and 23.9 µM (active) | – |
| C/C=C/c1ccc(OCC)c(O)c1 | – | 0.83% (inactive) |
| CC(C)CCOCc1ccccc1 | – | 4.29% (inactive) |
| c1ccc2cc3c(ccc4ccccc43)cc2c1 | inactive | – |
| CC[C@]1(O)C[C@@H]2CN(CCc3c([nH]c4ccccc34)[C@@](C(=O)OC)(c3cc4c(cc3OC)N(C)[C@H]3[C@@](O)(C(=O)OC)[C@H](OC(C)=O)[C@]5(CC)C=CCN6CC[C@]43[C@@H]65)C2)C1 | inactive | – |
| CCOc1ccccc1C(N)=O | inactive | – |
| O=S(=O)(O)c1ccc2nc(-c3ccccc3)[nH]c2c1 | inactive | – |
| N[C@@H]1CONC1=O | – | 3.86% [at 35.3 µM] (inactive) |
| c1cnc2cc3c(cc2n1)C1CNCC3C1 | – | -0.979% [at 35.3 µM] (inactive) |
| CC(N)=O | – | 18.7% [at 200 µM] (inactive) |
| CC(=O)CC(C)=O | – | -0.0153% (inactive) |
| Cc1scc2c1N(C(=O)CN1CCN(C)CC1)c1ccccc1NC2=O | – | -1.94% [at 35.3 µM] (inactive) |
| CCN(CC)C(=S)SSC(=S)N(CC)CC | 141 nM (active) and inactive | – |

| Structure (SMILES) | Potency | cytotoxicity increase |
| --- | --- | --- |
| Cc1cc(OCCOCC[N+](C)(C)Cc2ccccc2)ccc1C(C)(C)CC(C)(C)C | 21.7 µM (active) and 23.9 µM (active) | – |
| NCCO | – | -12.4% (inactive) |
| CC(C)CCOC(=O)c1ccc(N(C)C)cc1 | – | -1.18% [at 35.3 µM] (inactive) |
| Nc1ccc(O)cc1 | – | -0.57% [at 35.3 µM] (inactive) |
| CCOC(=O)C(C)C(C)=O (stereo not given) | – | -0.557% (inactive) |
| CC(=O)O[C@]1(C(C)=O)CC[C@H]2[C@@H]3C[C@H](C)C4=CC(=O)CC[C@]4(C)[C@H]3CC[C@@]21C | – | 16.2% [at 35.3 µM] (inactive) |
| O=C1NCC2(CCN(CCc3ccccc3)CC2)O1 | – | -4.24% [at 35.3 µM] (inactive) |
| Cc1ccc(S(=O)(=O)Oc2ccc(N=Nc3ccc(-c4ccc(N=Nc5c(O)ccc6cc(S(=O)(=O)O)cc(S(=O)(=O)O)c56)c(C)c4)cc3C)cc2)cc1 | inactive | – |
| NC(Cc1ccc(Cl)cc1)C(=O)O (stereo not given) | – | -6.93% [at 0.29 µM] (inactive) |
| Cc1ccnc2c1NC(=O)c1cccnc1N2C1CC1 | inactive | – |
| O=C(Cl)c1cccc(C(=O)Cl)c1 | inactive | – |
| CC[C@@H](N)CO | – | -5.63% (inactive) |
| Cc1c2oc3c(C)ccc(C(=O)N[C@@H]4C(=O)N[C@H](C(C)C)C(=O)N5CCC[C@H]5C(=O)N(C)CC(=O)N(C)[C@@H](C(C)C)C(=O)O[C@@H]4C)c3nc-2c(C(=O)N[C@@H]2C(=O)N[C@H](C(C)C)C(=O)N3CCC[C@H]3C(=O)N(C)CC(=O)N(C)[C@@H](C(C)C)C(=O)O[C@@H]2C)c(N)c1=O (I: T[dV]P[Sar][NMeV] / II: T[dV]P[Sar][NMeV]; ester I:1-I:C, II:1-II:C; linker I:N-II:N via Actinocin(9to1)) | inactive | – |
| CCC(C)(C)C(=O)O[C@H]1C[C@@H](C)C=C2C=C[C@H](C)[C@H](CC[C@@H]3C[C@@H](O)CC(=O)O3)[C@H]21 | – | -15.9% (inactive) |
| CC(C)(O)CCC(C)(C)O | – | -5.85% (inactive) |
| NCCCCCC(=O)O | – | -5.07% [at 35.3 µM] (inactive) |
| CC(C)(C)c1ccc(O)c(C(C)(C)C)c1 | 24.4 µM (active) and 34.7 µM (active) | – |
| O=c1n(CC2CO2)c(=O)n(CC2CO2)c(=O)n1CC1CO1 (stereo not given) | inactive | – |
| CCn1c2ccccc2c2cc(N)ccc21 | inactive | – |
| COC(=O)c1cccc(C(=O)OC)c1 | inactive and 38.9 µM (active) | – |
